Assay outcomes as filed in PubChem BioAssay.
FLuc modulator: counter-screen for miR-21 project: firefly luciferase inhibitors or activators. P08659. purified FLuc, Km substrates, luminescence inhibition. Potency, µM (top dose mostly 57.5 µM), inactives show at the highest dose activity change, negative = inhibition, hits mostly inhibitors. actives 6.9% (n = 360,000). AID 588342;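 further: plate controls were vehicle for no effect and reference inhibitor for full effect; nearly all actives have a fitted effect of over 55% in size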
Target sequence (P08659 whole entry, looked up): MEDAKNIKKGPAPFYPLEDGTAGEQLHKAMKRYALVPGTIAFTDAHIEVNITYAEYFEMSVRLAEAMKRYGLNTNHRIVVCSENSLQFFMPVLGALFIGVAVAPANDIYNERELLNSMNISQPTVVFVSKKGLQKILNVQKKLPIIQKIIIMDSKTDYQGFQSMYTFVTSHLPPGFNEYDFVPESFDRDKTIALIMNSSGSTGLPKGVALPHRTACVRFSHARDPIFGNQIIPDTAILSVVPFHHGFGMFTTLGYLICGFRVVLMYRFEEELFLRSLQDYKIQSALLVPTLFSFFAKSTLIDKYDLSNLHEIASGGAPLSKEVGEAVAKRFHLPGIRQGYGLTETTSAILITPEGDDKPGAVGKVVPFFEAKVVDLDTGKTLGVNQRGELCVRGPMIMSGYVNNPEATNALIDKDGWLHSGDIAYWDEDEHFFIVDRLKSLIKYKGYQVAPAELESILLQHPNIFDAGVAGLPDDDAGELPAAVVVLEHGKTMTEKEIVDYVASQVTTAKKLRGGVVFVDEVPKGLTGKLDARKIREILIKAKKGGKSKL
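Purified P. pyralis luciferase, 10 nM final, with Km-level 10 uM D-luciferin and 10 uM ATP in 50 mM Tris acetate pH 7.5, 10 mM Mg acetate, 0.01% Tween-20, 0.05% BSA; 6-point qHTS titration about 60 µM downward; luminescence read.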
ELG1 genotox: genotoxicity induction in ELG1-luciferase HEK293T cells; Potency, µM (top dose mostly 46 µM), inactives show at the top dose activity change, positive = activation, usual class: activators; AID 504466; actives 1.3% (n = 330,000); HEK293T ELG1-luciferase reporter, luminescence, 16 h; further: % of control where 0% means no effect; nearly all actives have a fitted effect of over 60% in size
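After overnight (16 hr) compound treatment at 37 °C, ELG1-luciferase HEK293T cells were lysed with ONE-Glo; luminescence quantified 30 min later at room temperature.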
NPC1 promoter act: activators of NPC1 promoter; Huh7 NPC1 promoter luciferase reporter, 24 h; Potency, µM (titrated, usually from 9.22 µM), for the others: top-dose activation, actives largely listed as activators; actives 2.4% (n = 320,000); further: % of control where 0% means no effect; nearly all actives have a fitted effect of over 60% in size
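Stably transfected Huh7 (NPC1 promoter→luciferase), 1500 cells/well in Opti-MEM + 10% FBS, 2 h settle, then compound 24 h at 37 °C. Luminescence after 10 min with Amplite reagent.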
Rab9 prom act: activators of Rab9 promoter. Huh7 Rab9 promoter-luciferase reporter, luminescence, 24 h. Potency, µM (titrated, usually from 9.22 µM), without a hit: top-dose activation, negative = inhibition, most hits filed as activators. actives 2.8% (n = 320,000); further: % of control where 0% means no effect; nearly all actives have a fitted effect of over 60% in size
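Promoter activation is measured as luciferase luminescence in Huh7 cells stably transfected with a Rab9 promoter–luciferase construct, following 24 h compound exposure at 37 °C and 10 min reagent incubation at ambient temperature.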
KinaseGlo FLuc: counter-screen: inhibitors of Kinase-Glo firefly luciferase; Q27757; Kinase-Glo luciferase, ATP luminescence, 8 min; Potency, µM (series often up to 38.3 µM), inactives show at the highest dose activity change, negative = inhibition, actives largely listed as inhibitors; actives 0.28% (n = 200,000); AID 1379; further: on the % scale 0 is the no-effect control and ±100 the full control effect; nearly all actives have a fitted effect of over 60% in size
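Light output from Kinase-Glo luciferase with luciferin and 10 uM ATP in 50 mM imidazole pH 7.2, KCl, MgCl2, Tween 20, BSA; compound pin-delivered, 8-min ambient incubation, then luminescence read.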
SMN2 splice up: SMN2 splice variant enhancement; HEK293 SMN2-luciferase splicing reporter, luminescence, 30-36 h; actives 2.8% (n = 210,000); Potency, µM (top dose mostly 46.1 µM), without a hit: at the highest dose activity change, positive = activation, usual class: activators; further: % of control where 0% means no effect; nearly all actives have a fitted effect of over 55% in size
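HEK293 cells carry an SMN2 minigene-luciferase reporter in which exon 7 inclusion puts luciferase in frame. Cells were seeded at 2000 cells/well, attached for 10-12 hours, then exposed to compounds for 30-36 hours at 37C before ONE-Glo luminescence.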
* = called active by the depositor; u = inconclusive; x = no result given; [ ] = dose if it differs, or a comment. A selection: hits, their analogues and other compounds. The true share with any hit is near 7.4%. The call rests on the fitted dose curve; in most records, active means well fitted curve in the direction sought with a large enough effect; inconclusive means small, poorly fitted or top-dose-only effect, or another doubt; inactive means no such curve, though single readings can be large; an effect the other way counts as inactive or inconclusive. Potency means the concentration at half of the fitted maximal effect.

SMILES | FLuc modulator | ELG1 genotox | NPC1 promoter act | Rab9 prom act | KinaseGlo FLuc | SMN2 splice up
COc1cccc(NC(=O)CSc2nnc3[nH]c(=O)cc(-c4ccccc4)n23)c1 | 1.2µM* | x | x | x | x | x
Cc1csc(NC(=O)c2ccccc2O)n1 | 12µM* | u | u | u | -7.5% | 2.3%
O=c1cc(-c2ccc([N+](=O)[O-])cc2)nc2cc(-c3ccc(Cl)cc3)[nH]n12 | u | -1.4% | 0.1% | -7.3% | -0.4% | -3.3%
CN(C(=O)c1c(O)c2ccccc2n(C)c1=O)c1ccccc1 | x | x | x | x | 2.5% | x
O=C1C(Cl)=C(N2CCOCC2)C(=O)N1CCc1ccccc1 | 19µM* | u | 13.1% | u | -1.7% | 12.6µM*
O=C(Nc1ccsc1C(=O)O)c1cccc(Oc2ccccc2)c1 | 0.757µM* | u | 1.78µM* | 0.891µM* | x | x
COc1cccc(-c2ccc(SCC(=O)N3CCc4ccccc43)nn2)c1 | 21.3µM* | 1.0% | -1.1% | -3.3% | 1.1% | 25.1%
N#C/C(=C\c1ccc(OC(=O)c2ccc(Br)s2)cc1)c1nc2ccccc2[nH]1 | -4.1% | 18.1% | u | u | -2.4% | 12.6µM*
CSc1nc(N)c2ncn([C@@H]3O[C@H](COP(=O)(O)OP(=O)(O)O)[C@H](O)[C@H]3O)c2n1 | x | x | x | x | -21.6% | -4.0%
CCOC(=O)c1sc(NC(=O)c2cncc(Br)c2)nc1C | 2.13µM* | 18.4µM* | -13.8% | 17.2% | -3.5% | 4.47µM*
COc1ccccc1C(C)NCC(=O)Nc1ccccc1C(F)(F)F (stereo not drawn) | -9.3% | -4.5% | -0.5% | 6.4% | -3.1% | 4.47µM*
Cc1cc(C(=O)CSc2nnnn2C)c(C)n1-c1ccc2c(c1)OCCO2 | 23.9µM* | 10µM* | 3.16µM* | 2.51µM* | -5.5% | u
O=C(O)c1ccc(NC(=O)C2CC=CCC2C(=O)O)cc1 (stereo not drawn) | 2.1% | 1.5% | -2.3% | -1.5% | 0.2% | 6.7%
Cc1nc(N/N=C\c2ccc3c(c2)OCO3)sc1C | 1.9µM* | u | 1.58µM* | 0.316µM* | x | x
CCOc1ccc(C2c3[nH]c4ccccc4c3CCN2C(=O)CSc2ccccc2)cc1 (stereo not drawn) | -4.6% | x | x | x | x | x
CCCc1cc(=O)oc2c(C)c(OC(C)C(=O)NCCN3CCOCC3)ccc12 (stereo not drawn) | -0.4% | -1.7% | -5.2% | -2.5% | x | x
Cn1c(=N)n(CC(=O)c2cccs2)c2ccccc21 | 10.7µM* | u | 19.9% | 24.0% | -4.2% | u
COc1cccc(CNC(=O)CCc2nnc3n(CC(C)C)c(=O)c4ccccc4n23)c1 | -1.3% | x | x | x | x | -7.8%
Nc1ccc2oc(-c3ccccn3)nc2c1 | 19µM* | u | u | u | u | 2.82µM*
O=C(Nc1nccs1)c1ccccn1 | u | u | u | 3.16µM* | -13.7% | u
Cc1nnc(N2CCC(C(=O)N3CCCCCC3)CC2)c2nn(-c3ccc(Cl)cc3)c(C)c12 | 0.7% | -3.7% | -12.3% | -3.9% | x | x
CC1(C)CC(=O)C(C=Nc2ccc(NC3=C(C#N)C(=O)CC(C)(C)C3)cc2)=C(O)C1 | -3.4% | 1.3% | -2.4% | -3.9% | 0.0% | 5.1%
Cc1ccc(O)c(C2=NCCNC(C(F)(F)F)=C2)c1 | 4.9% | -2.8% | -2.1% | -7.2% | -1.7% | -8.4%
Cc1cc(NC(=O)c2ccc(Cl)cc2)ccc1NC(=O)c1ccccc1Cl | 12µM* | -6.0% | 4.1% | 15.8% | x | x
CCOc1nc(-c2ccccc2)ccc1-c1noc(-c2cccs2)n1 | u | -1.0% | 8.9% | 5.6% | 3.4% | 1.3%
COc1ccc(OC(=O)N2CCOCC2)cc1 | 1.0% | 6.1% | 3.5% | 12.3% | x | x
O=C(Nc1nnc(-c2ccncc2)s1)C1CCCO1 (stereo not drawn) | -11.4% | 0.7% | 12.8% | 13.9% | -2.1% | u
